Measurements as given in PubChem BioAssay (NCI).
The panel holds about 79,000 compounds, 15% with a hit somewhere; the sample as a whole holds those more often. Calls of active or inactive are those of the source. Rule as the data show it: active = growth inhibition above about 70%; inactive = the rest.

Assays:
[1] = NCI Yeast Anticancer Drug Screen. Data for the wt1 strain (AID 149);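 also: 0% = growth of vehicle-treated wt1 cultures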; conditions: S. cerevisiae wt1 strain (SPY 50644) growth inhibition, active compounds read high
Outline: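 wt1 yeast, compound-treated; % growth inhibition vs vehicle control.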

[2] = NCI Yeast Anticancer Drug Screen. Data for the rad50EPP+ strain (AID 151);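 also: 0% = growth of vehicle-treated control cultures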; conditions: S. cerevisiae rad50 mutant strain, active compounds read high
Outline: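 rad50EPP+ yeast treated with test compounds. Readout: growth vs vehicle control.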

[3] = NCI Yeast Anticancer Drug Screen. Data for the mgt1 strain (AID 153); conditions: S. cerevisiae mgt1 mutant growth inhibition, active compounds read high
Outline: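 Growth inhibition relative to vehicle controls was scored for the mgt1 yeast strain after compound exposure.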

[4] = NCI Yeast Anticancer Drug Screen. Data for the rad50 strain (AID 155);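 also: 0% = growth of vehicle-only cultures of the same strain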; conditions: S. cerevisiae rad50 strain growth inhibition, active compounds read high
Outline: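 Genetically altered yeast (DNA repair pathway); compound treatment; growth inhibition vs vehicle ctrl.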

[5] = NCI Yeast Anticancer Drug Screen. Data for the mec2-1 strain (AID 157); conditions: S. cerevisiae mec2-1 strain, active compounds read high
Outline: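 Growth inhibition is read against vehicle-treated controls after compound exposure of the mec2-1 yeast strain, which is defective in DNA damage repair or cell cycle control.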

[6] = NCI Yeast Anticancer Drug Screen. Data for the rad14 strain (AID 159);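 also: 0% = growth of vehicle-treated control cultures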; conditions: S. cerevisiae rad14 strain growth inhibition, active compounds read high
Outline: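 Test compounds were applied to a repair-deficient yeast strain. Its growth was then compared with that of cultures given vehicle alone, and inhibition was expressed relative to those controls.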

[7] = NCI Yeast Anticancer Drug Screen. Data for the sgs1 mgt1 strain (AID 161);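 also: 0% = growth of cultures given vehicle only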; conditions: S. cerevisiae sgs1 mgt1 strain, active compounds read high
Outline: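 Percent growth inhibition was derived by comparing compound-exposed mutant yeast with vehicle-exposed cultures. The strain carries alterations in DNA damage repair.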

[8] = NCI Yeast Anticancer Drug Screen. Data for the CLN2oe strain (AID 163);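 also: 0% = growth of vehicle-only control cultures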; conditions: S. cerevisiae CLN2oe strain, active compounds read high
Outline: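 Compound-treated yeast; growth vs vehicle ctrl = % inhibition. Genetically altered strain (cell-cycle control).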

[9] = NCI Yeast Anticancer Drug Screen. Data for the cln2 rad14 strain (AID 165);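 also: 0% = growth equal to vehicle treated cultures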; conditions: S. cerevisiae cln2 rad14 strain, active compounds read high
Outline: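 Growth inhibition, relative to vehicle-treated controls, is the read-out. The test organism is a yeast strain with defined genetic alterations, cln2 rad14.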

[10] = NCI Yeast Anticancer Drug Screen. Data for the bub3 strain (AID 167); conditions: S. cerevisiae bub3 mutant strain, active compounds read high
Outline: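 Yeast carrying a defined mutation is treated with each compound, and growth is compared with that of vehicle-exposed cells to give inhibition.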

[11] = NCI Yeast Anticancer Drug Screen. Data for the wt2 strain (AID 169);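 also: 0% = growth of vehicle-treated yeast cultures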; conditions: S. cerevisiae wt2 strain growth inhibition, active compounds read high
Outline: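 Compound exposure of yeast; growth compared with vehicle controls; inhibition reported.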

[12] = NCI Yeast Anticancer Drug Screen. Data for the mlh1 strain (AID 171);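 also: 0% = growth of vehicle-treated control cultures of the same strain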; conditions: S. cerevisiae mlh1 strain growth inhibition, active compounds read high
Outline: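 Compounds are applied to a genetically altered yeast strain, and its growth is compared with that of vehicle-treated cultures to give percent inhibition.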

[13] = NCI Yeast Anticancer Drug Screen. Data for the sgs1 strain (AID 173);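 also: 0% = growth of vehicle-only control cultures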; conditions: S. cerevisiae sgs1 mutant, active compounds read high
Outline: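 Compounds applied to genetically altered yeast; growth compared with vehicle-treated cultures to give % inhibition.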

[14] = NCI Yeast Anticancer Drug Screen. Data for the mlh1 rad18 strain (AID 175); conditions: S. cerevisiae mlh1 rad18 strain growth inhibition, active compounds read high
Outline: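 Cells of a genetically altered yeast strain, deficient in DNA damage repair, were treated with compound. Their growth was then compared with that of vehicle-treated cultures to give inhibition.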

[15] = NCI Yeast Anticancer Drug Screen. Data for the rad18 strain (AID 177); conditions: S. cerevisiae rad18 mutant growth inhibition, active compounds read high
Outline: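 Compounds are applied to a repair-deficient yeast strain, and growth is compared with that of vehicle-treated cultures to give percent inhibition.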

[16] = NCI Yeast Anticancer Drug Screen. Data for the rad52 strain (AID 147);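 also: 0% = growth of vehicle-treated control cultures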; conditions: S. cerevisiae rad52 mutant growth inhibition, active compounds read high
Outline: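 DNA repair-defective yeast; compound exposure; growth scored against vehicle controls.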

[17] = at 5.0 µM (retest, dose inferred, filed as 0.5)
[18] = at 50.0 µM (retest, dose inferred, filed as 5.0)

Measured: growth inhibition

CCC(C)(C)c1ccc(Oc2cccc(C(=O)O)c2)cc1
active: [3]; at 100.0 µM 92% | [4]; at 50.0 µM 72.1% | [4]; at 100.0 µM 71% | [5]; at 33.0 µM 70% | [5]; at 50.0 µM 78.8% | [5]; at 100.0 µM 96% | [6]; at 100.0 µM 72% | [8]; at 33.0 µM 84% | [8]; at 100.0 µM 84% | [9]; at 50.0 µM 88% | [10]; at 50.0 µM 71.8% | [10]; at 100.0 µM 84% | [12]; at 100.0 µM 96% | [14]; at 50.0 µM 86.7%
inactive: [1]; at 1.2 µM -1% | [1]; at 3.7 µM -3% | [1]; at 11.0 µM 12% | [1]; at 33.0 µM 49% | [1]; at 100.0 µM 59% | [2]; at 1.2 µM 8% | [2]; at 3.7 µM 18% | [2]; at 11.0 µM 25% | [2]; at 33.0 µM 42% | [2]; at 100.0 µM 56% | [3]; at 1.2 µM -4% | [3]; at 3.7 µM -6% | [3]; at 11.0 µM 2% | [3]; at 33.0 µM 52% | [4]; at 1.2 µM 2% | [4]; at 3.7 µM -1% | [4]; [17] -2% | [4]; at 11.0 µM 25% | [4]; at 33.0 µM 55% | [4]; [18] 44% | [5]; at 1.2 µM -1% | [5]; at 3.7 µM 2% | [5]; [17] 19% | [5]; at 11.0 µM 25% | [5]; [18] 48% | [6]; at 1.2 µM -6% | [6]; at 3.7 µM -14% | [6]; at 11.0 µM 2% | [6]; at 33.0 µM 54% | [7]; [17] -1% | [7]; [18] 9% | [7]; at 50.0 µM 58.2% | [8]; at 1.2 µM -4% | [8]; at 3.7 µM -4% | [8]; at 11.0 µM 24% | [9]; [17] -27% | [9]; [18] 30% | [10]; at 1.2 µM -8% | [10]; at 3.7 µM -2% | [10]; [17] -17% | [10]; at 11.0 µM 23% | [10]; at 33.0 µM 68% | [10]; [18] 32% | [11]; at 1.2 µM -4% | [11]; at 3.7 µM -4% | [11]; at 11.0 µM 7% | [11]; at 33.0 µM 46% | [11]; at 100.0 µM 62% | [12]; at 1.2 µM 1% | [12]; at 3.7 µM -1% | [12]; at 11.0 µM 14% | [12]; at 33.0 µM 31% | [13]; at 1.2 µM 6% | [13]; at 3.7 µM 10% | [13]; at 11.0 µM 28% | [13]; at 33.0 µM 54% | [13]; at 100.0 µM 68% | [14]; [17] 10% | [14]; [18] 36% | [15]; at 1.2 µM 8% | [15]; at 3.7 µM 3% | [15]; at 11.0 µM 17% | [15]; at 33.0 µM 49% | [15]; at 100.0 µM 69%

O=C1NC(=O)c2ccc([N+](=O)[O-])c3cccc1c23
inactive: [16]; at 1.2 µM 11% | [16]; at 3.7 µM 27% | [16]; at 11.0 µM 36% | [16]; at 33.0 µM 56% | [2]; at 1.2 µM 45% | [2]; at 3.7 µM 51% | [2]; at 11.0 µM 65% | [3]; at 1.2 µM 11% | [3]; at 3.7 µM 18% | [3]; at 11.0 µM 20% | [3]; at 33.0 µM 30% | [3]; at 100.0 µM 49% | [4]; at 1.2 µM 7% | [4]; at 3.7 µM 13% | [4]; [17] -15% | [4]; at 11.0 µM 20% | [4]; at 33.0 µM 47% | [4]; [18] 55% | [4]; at 50.0 µM 64.5% | [4]; at 100.0 µM 65% | [5]; at 1.2 µM 11% | [5]; at 3.7 µM 20% | [5]; [17] -36% | [5]; at 11.0 µM 20% | [5]; at 33.0 µM 35% | [5]; [18] 23% | [5]; at 50.0 µM 33.5% | [6]; at 1.2 µM -2% | [6]; at 3.7 µM 5% | [6]; at 11.0 µM 21% | [6]; at 33.0 µM 55% | [7]; [17] -8% | [7]; [18] 23% | [7]; at 50.0 µM 68.8% | [8]; at 1.2 µM -2% | [8]; at 3.7 µM -1% | [8]; at 11.0 µM 3% | [8]; at 33.0 µM 17% | [8]; at 100.0 µM 68% | [9]; [17] 24% | [9]; [18] 68% | [10]; at 1.2 µM 28% | [10]; at 3.7 µM 43% | [10]; [17] 2% | [10]; at 11.0 µM 39% | [10]; at 33.0 µM 55% | [10]; at 50.0 µM 51.9% | [10]; at 100.0 µM 67% | [11]; at 1.2 µM 21% | [11]; at 3.7 µM 12% | [11]; at 11.0 µM 29% | [11]; at 33.0 µM 43% | [11]; at 100.0 µM 62% | [12]; at 1.2 µM 32% | [12]; at 3.7 µM 28% | [12]; at 11.0 µM 41% | [12]; at 33.0 µM 65% | [13]; at 1.2 µM 41% | [13]; at 3.7 µM 51% | [13]; at 11.0 µM 66% | [14]; [17] 51% | [14]; at 50.0 µM 37.5% | [15]; at 1.2 µM 48%
active: [16]; at 100.0 µM 73% | [2]; at 33.0 µM 78% | [2]; at 100.0 µM 81% | [5]; at 100.0 µM 72% | [6]; at 100.0 µM 79% | [9]; at 50.0 µM 72.2% | [10]; [18] 79% | [12]; at 100.0 µM 75% | [13]; at 33.0 µM 78% | [13]; at 100.0 µM 74% | [14]; [18] 87% | [15]; at 3.7 µM 72% | [15]; at 11.0 µM 86% | [15]; at 33.0 µM 93% | [15]; at 100.0 µM 92%

Brc1ccccc1-c1ncc(-c2ccccc2)o1
active: [3]; at 33.0 µM 73% | [3]; at 100.0 µM 78% | [4]; [18] 81% | [4]; at 50.0 µM 72.2% | [4]; at 100.0 µM 70% | [5]; [18] 98%
inactive: [16]; at 1.2 µM -7% | [16]; at 3.7 µM -3% | [16]; at 11.0 µM 19% | [16]; at 33.0 µM 42% | [16]; at 100.0 µM 55% | [2]; at 1.2 µM -14% | [2]; at 3.7 µM 10% | [2]; at 11.0 µM -1% | [2]; at 33.0 µM 38% | [2]; at 100.0 µM 62% | [3]; at 1.2 µM 15% | [3]; at 3.7 µM 27% | [3]; at 11.0 µM 33% | [4]; at 1.2 µM -1% | [4]; at 3.7 µM -2% | [4]; [17] 42% | [4]; at 11.0 µM 24% | [4]; at 33.0 µM 66% | [5]; at 1.2 µM 7% | [5]; at 3.7 µM -23% | [5]; [17] 42% | [5]; at 11.0 µM -10% | [5]; at 33.0 µM 40% | [5]; at 50.0 µM 47.1%
